PubChem BioAssay AID1220 (Sanford-Burnham Center for Chemical Genomics, 2008)
Hit rate of the full screen: of about 190,000 compounds, about 1,300 (0.68%) were called active. The sample as a whole holds a higher share of actives than the screen did. A number with no mark means an inactive call. Rule as the data show it: active = inhibition above about 50%; inactive = the rest.

Each compound was assayed against Mannose-6-phosphate isomerase (Homo sapiens) (UniProt P34949) (assay: MPI inhibition at elevated mannose 6-phosphate – biochemical, fluorescence intensity, high mannose 6-phosphate, primary screen (AID 1220)). Conditions: recombinant PMI enzyme, coupled fluorescence intensity; at 20 µM; stronger effect = higher value.
Mannose-6-phosphate isomerase (Homo sapiens), sequence (P34949 whole entry, looked up): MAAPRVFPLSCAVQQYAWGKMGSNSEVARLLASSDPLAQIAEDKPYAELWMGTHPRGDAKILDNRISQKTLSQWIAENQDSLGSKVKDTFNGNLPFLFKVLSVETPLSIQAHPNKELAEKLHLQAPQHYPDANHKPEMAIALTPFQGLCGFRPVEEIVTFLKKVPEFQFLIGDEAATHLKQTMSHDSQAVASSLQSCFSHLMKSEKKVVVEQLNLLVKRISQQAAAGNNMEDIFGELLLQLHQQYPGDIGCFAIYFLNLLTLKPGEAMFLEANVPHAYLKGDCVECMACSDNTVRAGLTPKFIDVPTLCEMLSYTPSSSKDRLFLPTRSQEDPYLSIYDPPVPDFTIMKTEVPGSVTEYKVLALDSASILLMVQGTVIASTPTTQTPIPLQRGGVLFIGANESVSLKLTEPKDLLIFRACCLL

SMILES	inhibition
CCOc1cc(NC(=S)Nc2cccc(OC)c2)c(OCC)cc1NC(=O)C(C)C	45.4%
CCCS(=O)(=O)c1c(S(=O)(=O)CCC)c2ccc(C(N)=O)cn2c1C(=O)c1ccc(OC)cc1	14%
CCc1ccc(NC(=O)CO/N=C(\C)c2cc3ccccc3o2)cc1	45%
COC(=O)c1ccc(COC(=O)CNC(=O)c2ccco2)cc1	1.5%
CC1(C)CC(=O)/C(=C(\O)c2ccccc2)C(=NCCc2ccccc2)C1	-2.6%
CCOC(=O)c1c(-c2ccc(C)s2)csc1NC(=O)c1ccco1	3.5%
Cc1ccc(S(=O)(=O)N2CCN(c3ccc([N+](=O)[O-])c4cccnc34)CC2)cc1	20.2%
Cc1ccc(S(=O)(=O)c2c(N)n(CCC(C)C)c3nc4ccccc4nc23)cc1	1.8%
O=[N+]([O-])c1ccc(O)c2ncccc12	9%
O=C(c1ccncc1)N(c1ccc2oc3c(c2c1)CCCC3)S(=O)(=O)c1cccc([N+](=O)[O-])c1	6%
CCOc1ccccc1/C=N/NC(=O)c1cccc(S(=O)(=O)N(CC)CC)c1	5.1%
COc1ccc(C2C(C#N)=C(N)OC3=C2C(=O)CCC3)cc1OC (configuration not stated)	-4%
O=C(CN1N=C(c2ccc(Cl)cc2)CCC1=O)NCc1cccs1	59.2% (active)
Cc1ccccc1C(=O)NC(=S)Nc1ccc(S(=O)(=O)N2CCOCC2)cc1	3.6%
COc1cc(/C=N/NC(=O)CC2(C)OCCCO2)ccc1OCc1ccccc1	2.4%
CCOC(=O)Cn1c2ccc(C)cc2c2nc(C)sc21	26.1%
CCCOC1(NC(=O)c2ccccc2)C(C)=CC(=O)C=C1C	55.4% (active)
CCOC(=O)C1=C(CSc2nccn2C)NC(=O)NC1c1cc(C)ccc1C (configuration not stated)	-2%
Fc1ccccc1-c1nc2ccccc2[nH]1	-1.9%
COCCCNCC1C(Oc2ccc(Cl)cc2)C(=O)N1c1ccccc1C (configuration not stated)	-5.6%
O=C1C(Cl)=C(Nc2ccccc2)C(=O)c2ccccc21	52.5% (active)

SMILES	inhibition
COc1cc(/C=C(\C#N)c2nc3ccccc3[nH]2)c([N+](=O)[O-])cc1OCc1ccccc1	66.5% (active)
Cc1nnc(NC(=O)CSc2nnc(-c3ccc(S(=O)(=O)N4CCCC4)cc3)n2C)s1	-8.6%
Cc1cc(N)c2ccccc2n1	5.5%
CN1CCOCCOCCN(C)C(=O)N2CCOCCOCCN(CCOCC2)C1=O	3%
O=C(NCCCN1CCOCC1)C(Sc1ccccc1)c1ccccc1 (configuration not stated)	9.2%
CCCCc1ccc(-n2nnnc2SCC(=O)Nc2cc(OC)c([N+](=O)[O-])cc2C)cc1	10.1%
CCOc1cc(/C=C2\N=C(SCC)SC2=O)cc([N+](=O)[O-])c1OC(C)=O	53.1% (active)
CC(C)(C)NC(=O)C(c1ccncc1)N(C(=O)Cn1nnc(-c2ccc(F)cc2)n1)c1ccccc1F (configuration not stated)	1.9%
COc1ccc(/C=C(/NC(=O)c2ccccc2)C(=O)N/N=C/c2ccc3c(c2)OCO3)cc1OC	-10.4%
Cc1cc(N=Cc2c(O)ccc3ccccc23)no1	66.9% (active)
O=C(CNC(=S)N(CCCN1CCOCC1)Cc1cccs1)N1CCOCC1	-1.9%
O=C(NC1CCCCC1)C1CCN(S(=O)(=O)c2cccs2)CC1	5.6%
Cc1nn(CCO)c(C)c1Oc1ccccc1O	4%
COc1ccc(NCc2nnc(SCC(=O)Nc3ccc(OC)cc3)n2C)cc1	-0.9%
Oc1ccc(Br)cc1C=Nc1ccc(Cl)cc1	13.7%
CCCCn1c2nc3ccccc3nc2c2c(=N)oc(C)nc21	30.1%
Nc1ccc(N2CCCCC2)c(Cl)c1	2.9%
CCN1CCC(NC(=O)Nc2ccc(F)cc2F)CC1	-11.5%
COc1ccccc1NCC(=O)N/N=C(\C)c1ccc(Br)s1	11.6%
Cc1cc(S(=O)(=O)n2cnc3ccccc32)c(C)cc1Cl	-20.1%
S=C(NCc1ccc(Cl)c(Cl)c1)Nc1ccc2c(c1)OCO2	10.2%

SMILES	inhibition
CCOc1cc(N2CCOCC2)c(OCC)cc1NC(C)C(=O)N1CCC(C)CC1 (configuration not stated)	59.1% (active)
CC(C)Cc1nc(N2CCC(C(N)=O)CC2)c2nnn(Cc3ccccc3)c2n1	-15%
CCOc1cc(N2CCOCC2)c(OCC)cc1NC(=O)c1ccc(NC(C)=O)cc1	26.1%
O=C(Oc1ccc(NC2=C(Cl)C(=O)c3ccccc3C2=O)cc1)c1ccc([N+](=O)[O-])cc1	32.9%
CCOc1ccc(NCCC#N)cc1	2.3%
O=C(Nc1ccccc1OC(F)F)c1ccccc1	9.2%
Cc1ccc2c(C)[nH]c(=O)cc2c1	8.1%
COc1ccc2[nH]c(=O)c(CNc3ccccc3)cc2c1	44.2%
COC(=O)CCC/C=C1/SCC(NC(=O)c2ccccc2)/C1=N/O (configuration not stated)	-7.4%
COC(=O)C1=C(C)N(CCc2ccc(OC)c(OC)c2)C(=O)/C1=C\N(C)C	-13.2%
CCOCCn1c(=NC(=O)/C=C/c2ccccc2Cl)sc2cc(NC(C)=O)ccc21	2.9%
COC(=O)c1c(-c2ccco2)csc1NC(=O)C1CC=CCC1C(=O)O (configuration not stated)	59% (active)
O=C(Nc1ccccc1)C1=C[C@H](c2ccc3c(c2)OCO3)C[C@H](OCCCCO)O1	12.1%
O=C(c1cccc(F)c1)N1CCN(c2ccc([N+](=O)[O-])c3cccnc23)CC1	62.3% (active)
CCC(C)(C(=O)NC1CCCC1)N(Cc1cccs1)C(C)=O (configuration not stated)	0.2%
Cc1ccc(C2C(C#N)=C(N)N(N(C)C)C3=C2C(=O)CCC3)cc1 (configuration not stated)	57.8% (active)
COc1ccc(CNC(=O)COC(=O)/C=C/c2ccco2)cc1	-4.8%
CC(C)/C(=N/Nc1ccccc1[N+](=O)[O-])c1ccccc1	54.4% (active)
COc1ccc(N)cc1-n1cnnn1	-5.6%
COc1ccc(CC(=O)Nc2ccccc2N2CCOCC2)cc1OC	-2.2%
